Only some compounds are listed: those with a hit (about 6.6% of all), similar ones and a draw of the others.
RGS4 inh = inhibitors of human regulator of G protein signaling 4 | Transcreener GDP fluorescence polarization, RGS4-accelerated GTP hydrolysis | Potency, µM (titrated, usually from 114 µM), usual class: inhibitors | 390,000 tested, 0.039% active | AID 504845; further: nearly all actives have a fitted effect of over 75% in size
Target sequence (P49798 whole entry, looked up): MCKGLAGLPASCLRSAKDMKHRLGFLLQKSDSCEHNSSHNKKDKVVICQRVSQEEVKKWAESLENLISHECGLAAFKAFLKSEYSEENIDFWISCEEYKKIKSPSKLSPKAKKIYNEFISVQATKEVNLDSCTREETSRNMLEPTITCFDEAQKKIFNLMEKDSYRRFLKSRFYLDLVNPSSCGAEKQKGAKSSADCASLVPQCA
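MLSMR compounds (23 nl, pin-transferred) preincubated 10 min at room temperature with a 500nM (2x) first reagent, then RGS4 at 900nM (2x) plus Transcreener GDP mix added; fluorescence polarization (620/688 nm) read before and after 90 min at 30 °C.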
MCF10A rereplic = inducers of DNA re-replication in MCF 10A breast cells; MCF 10A DNA re-replication, Hoechst nuclear intensity, 48 h; Potency, µM (doses to about 46.1 µM), usual class: activators; 350,000 tested, 2.9% active; further: nearly all actives have a fitted effect of over 50% in size
SW480 rerep = induces DNA re-replication in SW480 colon adenocarcinoma cells. Potency, µM (top dose mostly 46.1 µM), most hits filed as activators. AID 624297. SW480 DNA re-replication, Hoechst DNA content imaging, 48 h. 340,000 tested, 1.8% active; further: nearly all actives have a fitted effect of over 55% in size
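250 cells/well; 23 nL cpd via pin tool; 48 hr, 37 C, 5% CO2; Hoechst 40 min; imager read of total nuclear intensity, ex 405/em 500-530 nm.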
KB-3-1 cytotox = KB-3-1 parental cell cytotoxicity; KB-3-1 viability, CellTiter-Glo ATP luminescence, 72 h; Potency, µM (doses to about 46.1 µM), usual class: cytotoxic; 400,000 tested, 1.4% active; AID 1347075; further: nearly all actives have a fitted effect of over 60% in size
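Parental KB-3-1 viability, qHTS format: 72 h compound exposure, 37 °C; CellTiter-Glo; media-only wells and DMSO plates as controls; concentration-effect fits on corrected data.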
PTAP TSG101 blk = blocks PTAP/TSG101 interaction to inhibit HIV-1 budding. Q99816. Fluorescence polarization, FITC-PTAP peptide / Tsg101 binding. Potency, µM (series often up to 115 µM), most hits filed as inhibitors. 340,000 tested, under 10 active. AID 493005; active means well fitted inhibition curve with a large enough effect in the main read-out, with a control signal flat, not every such curve was filed as active; inconclusive means small, poorly fitted or top-dose-only effect, or effect the other way, or a change in a side signal; inactive means no such curve, though single readings can be large or run the other way
Target sequence (Q99816 whole entry, looked up): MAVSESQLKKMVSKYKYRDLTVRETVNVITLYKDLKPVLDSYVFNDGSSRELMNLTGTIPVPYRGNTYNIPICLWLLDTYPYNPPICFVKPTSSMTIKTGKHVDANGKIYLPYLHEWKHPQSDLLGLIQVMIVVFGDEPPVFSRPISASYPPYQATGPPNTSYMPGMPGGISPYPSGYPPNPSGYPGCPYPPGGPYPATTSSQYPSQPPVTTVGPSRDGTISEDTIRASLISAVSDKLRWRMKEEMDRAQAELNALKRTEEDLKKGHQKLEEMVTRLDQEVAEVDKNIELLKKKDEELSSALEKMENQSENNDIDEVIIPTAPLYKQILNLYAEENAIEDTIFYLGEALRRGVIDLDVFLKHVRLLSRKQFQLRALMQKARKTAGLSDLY
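Compounds were pin-transferred onto Tsg101 binding domain (10 uM final) in HEPES pH 7.5 buffer, then FITC-PTAP peptide was added at 50 nM final. After 20 min at RT, polarization reported peptide displacement across a qHTS concentration series.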
KB-V1 MDR tox = KB-V1 MDR subline cytotoxicity; AID 1347076; 400,000 tested, 3.4% active; KB-V1 MDR cells viability, CellTiter-Glo, 72 h; Potency, µM (series often up to 46.1 µM), most hits filed as cytotoxic; further: nearly all actives have a fitted effect of over 60% in size
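Cytotoxicity via CellTiter-Glo luminescence after 72 h compound exposure at 37 degrees C. Cells: drug-selected KB-V1 line, DMEM phenol-red free plus 10% FBS. Compounds tested at multiple concentrations; normalized data fitted to concentration-effect curves.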
A number is an active result; n = inactive; u = inconclusive; x = not tested or not shown; ! = a repeat was not active; [ ] = another dose, or the depositor's remark. Unless noted, the call rests on the fitted dose curve; in most records, active means well fitted curve in the direction sought with a large enough effect; inconclusive means small, poorly fitted or top-dose-only effect, or another doubt; inactive means no such curve, though single readings can be large; an effect the other way counts as inactive or inconclusive.

SMILES | RGS4 inh | MCF10A rereplic | SW480 rerep | KB-3-1 cytotox | PTAP TSG101 blk | KB-V1 MDR tox
Cc1cccc(-c2nc(CSCC(=O)NCCCN3CCOCC3)c(C)o2)c1 | n | n | n | n | n | u
CCOc1ccc(NC(=O)Cn2c(=O)n(Cc3ccccc3)c(=O)c3sc4ccccc4c32)cc1 | n | x | x | x | x | x
C=CCn1c(N)c(C(=O)OC(C)(C)C)c2nc3ccccc3nc21 | n | u | u | n | n | n
O=C(c1ccccc1)c1ccc(OCC(O)CN2CCN(S(=O)(=O)N3CCCCC3)CC2)cc1 (stereo unspecified) | n | n | n | 23µM | n | 2.1µM
Cc1nc([N+](=O)[O-])c(Sc2nc3ccccc3n2C)n1Cc1ccccc1 | u | 15µM | u | n | n | n
Cc1cc(C)c(C)c(S(=O)(=O)N2CCN(CC(=O)c3c(N)n(Cc4ccccc4)c(=O)n(C)c3=O)CC2)c1C | n | 13µM | u | u | n | 15µM
CCOC(=O)C1CCCN(C(=O)Cn2ncc3c(C)n(Cc4ccccc4Cl)c(C)c3c2=O)C1 (stereo unspecified) | n | x | x | n | x | n
COc1cccc(N2CCN(c3ncccn3)CC2)c1 | n | n | n | n | n | u
COc1cccc(CNC(=O)CCl)c1 | n | n | n | n | n | n
CCn1c(=O)cc(SCC(=O)NCCc2ccc(OC)cc2OC)c2ccccc21 | n | x | x | n | x | n
Cc1noc2ncnc(Sc3ccc(Br)cc3)c12 | n | 13µM | n | u | n | n
O=C(NCc1ccccc1)c1noc2c1CCCC2 | n | u | u | u | n | u
CCCc1c(-c2cccc(Cl)c2)ncn1CCc1ccccc1OC | x | x | x | u | x | 15µM
Cc1ccc(-c2nnc3c(C(F)(F)F)nc4ccccc4n23)cc1 | n | u | 16µM | u | n | 21µM
CCC(Cn1nnc2ccccc2c1=O)NC(=O)Nc1cc(C)cc(C)c1 (stereo unspecified) | n | x | x | x | x | x
CSc1nc(N)nc(SCCS(=O)(=O)c2ccc(Cl)cc2)c1C#N | n | 13µM | u | n | n | u
Cc1nc([N+](=O)[O-])c(Br)n1Cc1ccc(Cl)c(Cl)c1 | n | 20.6µM | u | u | n | u
COc1ccc(NC(=O)c2cccc(NC(=O)c3ccccc3)c2)cc1 | n | n | n | n | n | n
CN1CCN(c2ncc3c(n2)CCN(Cc2cc(Br)cs2)C3)CC1 | n | x | x | n | x | n
O=C(NC(=S)Nc1ccccc1[N+](=O)[O-])c1ccccc1Cl | n | n | n | 13µM | n | u
COc1ccc2c(CC(=O)N[C@@H](Cc3ccccc3)C(=O)O)cc(=O)oc2c1 | n | n | n | n | n | n
CCN(CC)c1ccc(NC(=O)c2ccc3c(c2)c(C)c(C)n3C)cc1 | n | u | u | 23µM | n | 16µM
Cc1c(C(=O)N/N=C/C(C)C)[nH]c2c([N+](=O)[O-])cccc12 | n | 21µM | u | u | n | u
CC(C)(C)C(=O)Nc1cccc(C(=O)OCc2cc(=O)n3nc(C4CC4)sc3n2)c1 | n | x | x | n | x | n
COCCNC(=O)c1ccc(-c2nc(CN3CCc4ccccc43)c(C)o2)cc1 | n | x | x | u | x | 10µM
SMILES | RGS4 inh | MCF10A rereplic | SW480 rerep | KB-3-1 cytotox | PTAP TSG101 blk | KB-V1 MDR tox
FC(F)Sc1ccc(NC(=S)NCc2ccccc2)cc1 | n | u | n | n | n | u
COc1ccc(-n2nnc3c(SCC(=O)N4CCCc5ccccc54)ncnc32)cc1 | n | n | 12µM | n | n | n
CCCCCCCCCc1nc2sc3c(c2c(=O)n1NC(=O)c1ccc([N+](=O)[O-])cc1)CC(C)(C)OC3 | n | 6.51µM | n | n | n | u
COC(=O)c1c(NC(=O)COC(=O)c2ccc(O)cc2)sc2c1CCCCC2 | n | 13µM | u | n | n | n
C/C(CC(=O)NC1CCCCCC1)=N\NC(=O)c1cnccn1 | n | n | 0.52µM | n | n | n
Cc1cc(NCc2ccccn2)n2nc(C)c(-c3ccccc3)c2n1 | n | n | u | n | n | n
Cc1ccc2nc3cc([N+](=O)[O-])cc([N+](=O)[O-])c3cc2c1 | n | u | 0.651µM | u | n | u
COc1ccc(-c2c(C#N)c(N)nc3c2CCCC3)cc1OC | n | n | n | n | n | n
CCn1c(/C(C#N)=C/c2ccccc2Cl)nc2ccccc21 | n | x | x | n | x | n
CCN1CCN(C(=O)c2cnn(-c3cccc(C)c3)c2C2CCN(C(=O)OC(C)(C)C)CC2)CC1 | n | x | x | n | x | n
CCCS(=O)(=O)Nc1cc2c(cc1NCc1ccccc1)n(C)c(=O)n2C | n | x | x | n | x | u
Cc1n[nH]c(C)c1CCCOc1ccccc1 | n | n | n | n | n | n
Cc1ccc(Cl)cc1N1CCN(C(=O)c2cccn2-c2nnc(N3CCCC3)s2)CC1 | n | x | x | n | x | n
COc1ccc(Nc2nc3ccc(OC)cc3s2)cc1 | n | u | n | n | n | u
O=C(CCCl)Nc1cccc2cccnc12 | n | x | x | x | x | x
COc1ccc(C(=O)COC(=O)c2ccc(NC(=O)c3ccccc3)cc2)cc1 | n | n | u | n | n | 15µM
O=C(Nc1cccc(Br)c1)c1ccc(CN2CCc3ccccc3C2)cc1 | n | 26µM | 18µM | u | n | u
O=C(NCC1CCCCC1)c1cc2ccccc2cc1O | n | 18.4µM | u | u | n | n
COC(=O)c1ccc(COc2ccccc2/C=C(\C#N)C(=O)Nc2c(C)cccc2C)cc1 | n | 8.2µM | n | u | n | u
CCCCNC(=O)c1ccc2c(c1)N=C(CC)c1ccccc1S2 | n | x | x | u | x | 18µM
CN1CCN(CCCN2c3ccccc3Sc3ccc(S(=O)(=O)N(C)C)cc32)CC1 | n | u | n | n | n | 21µM
COc1ccccc1C(=O)Nc1ccc2nc(SCC(=O)N3CCCC3)sc2c1 | n | x | x | x | x | x
O=C1CCC[C@@H]2Cc3nc4cc5c(cc4cc3[C@@H]3CCN1[C@H]23)OCO5 | n | n | n | n | n | 18µM!
CC(C)(C)OC(=O)N1CCC[C@H]1c1nnc(SCc2ccccc2)o1 | n | u | n | n | n | u
Cc1ccc2cccc(OCCCOc3ccccc3F)c2n1 | n | 13µM | u | n | n | n
CCN(CC)c1ccc2cc(-c3nc(-c4ccc(OC)cc4)cs3)c(=O)oc2c1 | n | u | 1.84µM | n | u | 18.4µM
O=C(COCc1cc(-c2cccs2)on1)Nc1cccc(Cl)c1Cl | n | x | x | n | x | n
CCCCSCCCNC(=O)c1cn(CC)c2ccc(S(=O)(=O)N(C)C3CCCCC3)cc2c1=O | n | x | x | u | x | u

Screens (PubChem)
